The values below come from PubChem BioAssay (NCI).

Common to all, as to experiment: NCI-60 one-dose screen, 48 h (100 = growth as untreated, 0 = no growth, -100 = all killed)
What all share (settings): 10 µM unless noted

For assay [1], the system named is NCI-H23 lung.
For assay [2], the system named is NCI-H226 lung.
The test system of assay [3] is NCI-H322M lung.
Assay [4] has as its system HOP-62 NSCLC.
In assay [5] the test system is NCI-H460 lung.
For assay [6], the system named is HOP-92 NSCLC.
Assay [7] has as its system NCI-H522 lung.
For assay [8], the system named is A549/ATCC NSCLC.
The test system of assay [9] is 786-0 renal.
For assay [10], the system named is COLO 205 colon.

The panel holds about 83,000 compounds, 20% with a hit somewhere; the sample as a whole holds those more often.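 In brief: 96-well plates, 48 h treatment, single concentration, percent growth endpoint.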 Values without a mark were called inactive. Activity calls are given as the source filed them. Rule for the calls: active = growth percent below 10; inactive = the rest.

Take `CCOC(=O)C1=C(C)NC(=O)NC1c1c(Cl)n(-c2ccccc2)c2ccccc12` (centres undefined): the growth was 74.7% in assay [1]; 86.5% in assay [2]; 80.5% in [3]; 86.7% in assay [4]; 96.1% in [5]; 59.5% in [6]. For the same molecule, the growth in assay [7] is 66%; in [8], 88.2%; in [9], 83.1%.
`CC(=O)c1c(C)nc2ccccc2c1/C=C/c1cccc(C)c1`: the growth in assay [1] was 61.6%; in assay [2], 75.2%; in [3], 96.9%; in assay [4], 60.9%; in assay [5], 33.8%; in assay [6] it was 60.2%. For the same molecule, the growth in assay [7] is 41.5%; in assay [8] it was 43.6%; in [9], 79.7%; in assay [10], 58.5%.
`Cn1cc2c(=O)nc3c(-c4nc5ccccc5[nH]4)n[nH]n3c2n1`: the growth in assay [1] was 78.6%; in [2], 96.4%; in assay [3], 91.8%; in assay [4], 73%; in assay [5] it was 81.9%; in [6], 83.6%. For the same molecule, the growth in assay [7] was -44.5% (active); in assay [8] it was 79.2%; in assay [9], 80.7%; in [10], 114%.
On to `Cc1ccc(NC(=O)c2sc3nc(C)c(C(=O)c4ccccc4)cc3c2N)cc1`, for which the growth in assay [1] is 96.2%; in [2], 99.9%; in [3] it was 92.2%; in assay [4] it was 90.7%; in assay [5], 65.7%; in [6] it was 80%. Also, the growth in assay [7] was 88.2%; in assay [8], 44.1%; in assay [9] it was 91.9%; in assay [10], 98.5%.
Turning to `c1ccc(-c2cc(-c3cc(-c4ccccc4)on3)no2)cc1`, the growth in assay [1] was 74.9%; in assay [2], 98.8%; in assay [3] it was 89.9%; in [4], 107%; in [5], 45%; in assay [6], 86.1%. Further, the growth in assay [7] was 62.2%; in assay [8] it was 78.9%; in assay [9], 106%; in [10] it was 94.2%.
Regarding `N=C(N)SCc1c2ccccc2c(CSC(=N)N)c2ccccc12`, the growth in assay [1] was 54.4%; in assay [2], 71.2%; in [3], 103%; in assay [4] it was 55.5%; in assay [5] it was 34.4%; in assay [6] it was 32.2%. In addition, the growth in assay [7] was 31.2%; in assay [8] it was 65.9%; in [9] it was 47.7%; in assay [10], 66.1%.
For `Cc1ccc(/C=C(\C#N)c2cc3ccccc3[nH]2)cc1`, the growth is 66% in assay [1]; 95.3% in [2]; 87.7% in assay [3]; 49.5% in [4]; 30.6% in [5]; 51.1% in [6]. Besides, the growth in [7] was 13.7%; in [8], 49%; in assay [9], 72.7%; in assay [10], 32.4%.
In the case of `O=C1C(N2CCOCC2)=C(I)C(=O)c2ncccc21`, the growth was 58.1% in [1]; 84.8% in [2]; 99.1% in assay [3]; 55.8% in assay [4]; 58.8% in assay [5]; 123% in assay [6]. The growth is 36.5% in assay [7], 85.8% in assay [8], 90% in assay [9] and 102% in assay [10].
Turning to `Cc1ccc(-c2nc3nc(-c4ccc(F)cc4)nc(N4CCCNCC4)c3o2)cc1`, the growth in [1] was -79.2% (active); in assay [2] it was 112%; in assay [3], -99% (active); in assay [4], -62.2% (active); in assay [5], -83.2% (active); in [6] it was -57.6% (active). The growth in assay [7] is -65.2% (active); in assay [8] it was -82.4% (active); in assay [9], -86.4% (active); in assay [10], -77.6% (active).
As for `CCN(CC)CCOc1ccccc1C`, the growth in [1] was 111%; in assay [2] it was 116%; in assay [3], 115%; in assay [4], 93.8%; in [5], 109%; in [6] it was 94.6%. For the same molecule, the growth in [7] was 92.6%; in assay [8], 98.6%; in [9] it was 98.8%; in assay [10], 111%.
In the case of `COc1ccc(-c2csc(NC(=O)CN3CCN(CCO)CC3)n2)cc1NS(=O)(=O)c1cccc2c(N(C)C)cccc12`, the growth was 88.1% in [1]; 92.5% in assay [2]; 89.9% in assay [3]; 79.9% in [4]; 67.1% in [5]; 50.7% in assay [6]. For the same molecule, the growth in [7] was 79%; in [8], 75.7%; in assay [9] it was 57.7%; in assay [10] it was 62%.
With `Cn1cc(-c2csc(-c3c[nH]c4ccc(F)cc34)n2)c2cnccc21`, the growth in [1] is 49.3%; in assay [2], 52%; in assay [3], 15.4%; in assay [4], -55.1% (active); in assay [5] it was -54.3% (active); in [6] it was -47% (active). Further, the growth is -78.5% (active) in assay [7], 5.33% (active) in [8], -94.5% (active) in assay [9] and -93.2% (active) in [10].
Turning to `COC(=O)c1nc(-c2ccc(C)cc2)oc1Sc1ccc(C)cc1`, the growth in assay [1] was 105%; in [2] it was 104%; in [3] it was 99.2%; in [4] it was 94%; in [5], 107%; in assay [6] it was 87.9%. Further, the growth is 78.7% in assay [7], 97.6% in [8], 95.7% in assay [9] and 102% in assay [10].
